Measurements from PubChem BioAssay (Tox21).
Results filed as inconclusive are left out. The source made the active and inactive calls. Unless noted, the call rests on the fitted dose curve; in most records, active means well fitted curve in the direction sought with a large enough effect in the repeat runs; inconclusive means weak or mixed curves; inactive means no such curve, though single readings can be large; an effect the other way counts as inactive or inconclusive.

What was measured:
[1] = qHTS assay to identify small molecule antagonists of the androgen receptor (AR) signaling pathway using the MDA cell line in the presence of 0.5 nM R1881 - cell viability counter screen (AID 1259242); further: nearly all actives have a fitted effect of over 45% in size
Summary of the method: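 R1881 at 0.5 nM final stimulated MDA-kb2 cells during 16 hr compound treatment at 37C. Cytotoxicity read: CellTiter-Fluor fluorescence after 30 min.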

[2] = target: Estrogen receptor (Homo sapiens) (UniProt P03372); experiment: qHTS assay to identify small molecule antagonists of the estrogen receptor alpha (ER-alpha) signaling pathway using the BG1 cell line in the presence of 0.1 nM 17-beta-estradiol (AID 1259244); further: nearly all actives have a fitted effect of over 50% in size
Summary of the method: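 VM7Luc4E2; 4xERE-luciferase; 0.1 nM E2 final; 22 h co-incubation, 37C; ONE-Glo luminescence after 30 min at room temperature.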

[3] = qHTS assay to identify small molecule HDAC inhibitors (AID 1259364);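 further: wild-type HCT-116 cells with endogenous class I/II HDAC activity; top concentration of the series differs between compounds; nearly all actives have a fitted effect of over 45% in size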
Summary of the method: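 Relative class I and II HDAC activity is taken from the luminogenic signal in HCT-116 cells, with compound exposure 2 hr and reagent development 30 min at room temperature.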

[4] = qHTS assay to identify small molecule HDAC inhibitors - cell viability counter screen (AID 1259365); further: series mostly up to about 92 µM; nearly all actives have a fitted effect of over 50% in size
Summary of the method: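 HCT-116 (wild type), 1,500 cells/well, overnight 37C/5% CO2; compound in DMSO 2hr; CellTiter-Glo 30min RT; luminescence read.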

[5] = qHTS assay to identify small molecule agonists of the sonic hedgehog signaling (Shh) pathway - cell viability counter screen (AID 1259366); further: nearly all actives have a fitted effect of over 50% in size
Summary of the method: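 CellTiter-Fluor fluorescence read-out, 1 hr at 37C, added after 23hr compound exposure. Cells: 3T3 Gli1-Luc, an NIH/3T3 clone with stably integrated Gli1-Luc reporter, plated 4hr before compound.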

[6] = qHTS assay to identify small molecule antagonists of the sonic hedgehog signaling (Shh) pathway - cell viability counter screen (AID 1259367); further: nearly all actives have a fitted effect of over 55% in size
Summary of the method: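 Using CellTiter-Fluor, viability of Gli1-Luc reporter 3T3 cells is read by fluorescence in the wells used for the Shh luciferase assay. Treatment lasts 23 hr with conditioned medium, then reagent 1 hr at 37C.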

[7] = qHTS assay to identify small molecule agonists of the sonic hedgehog signaling (Shh) pathway (AID 1259368; calls by dose curve;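 further: NIH/3T3-derived 3T3Gli1-Luc cells carrying a stable Gli1-driven firefly luciferase reporter; series mostly up to about 92 µM; nearly all actives have a fitted effect of over 15% in size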)
Summary of the method: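 Mouse fibroblast (NIH/3T3) reporter cells with stably integrated Gli1-Luc were treated 24 hr with compound; firefly luciferase luminescence served as the read-out.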

[8] = qHTS assay to identify small molecule antagonists of the sonic hedgehog signaling (Shh) pathway (AID 1259369; calls by dose curve; further: nearly all actives have a fitted effect of over 45% in size)
Summary of the method: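 Conditioned medium drives Shh signalling in 3T3Gli1-Luc cells; compounds in DMSO co-applied, 24hr at 37 C, then luciferase luminescence.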

[9] = qHTS assay to identify small molecule phospholipidosis (PLD) inducers (AID 1259344; active means well fitted curve in the direction sought with a large enough effect; an effect the other way counts as inactive or inconclusive)
Summary of the method: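 Fluorescent phospholipid staining (LipidTOX Red) measured by automated microscopy in fixed HepG2 cells after 24 h treatment; nuclei counterstained with Hoechst 33342; amiodarone as reference inducer.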
On the % scale 0 is the no-effect control and ±100 the full control effect.

Chain of Estrogen receptor (Homo sapiens) (P03372 whole entry, looked up): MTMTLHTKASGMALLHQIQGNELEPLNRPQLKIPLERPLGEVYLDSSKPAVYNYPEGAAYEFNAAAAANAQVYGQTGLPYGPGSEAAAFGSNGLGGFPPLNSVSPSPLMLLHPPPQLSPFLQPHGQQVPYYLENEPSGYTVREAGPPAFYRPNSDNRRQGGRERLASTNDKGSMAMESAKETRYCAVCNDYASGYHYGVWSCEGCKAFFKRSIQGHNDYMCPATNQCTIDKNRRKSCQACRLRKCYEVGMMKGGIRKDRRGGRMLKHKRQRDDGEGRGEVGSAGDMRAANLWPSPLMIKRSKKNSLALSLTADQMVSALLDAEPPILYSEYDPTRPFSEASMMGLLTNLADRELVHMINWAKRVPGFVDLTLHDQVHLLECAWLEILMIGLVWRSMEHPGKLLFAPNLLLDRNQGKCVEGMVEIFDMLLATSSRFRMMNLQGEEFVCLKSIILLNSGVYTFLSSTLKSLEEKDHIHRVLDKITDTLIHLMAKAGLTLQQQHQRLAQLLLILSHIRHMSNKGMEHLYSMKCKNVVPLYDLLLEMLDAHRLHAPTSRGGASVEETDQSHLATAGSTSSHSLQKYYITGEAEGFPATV

O=c1[nH][nH]c(=O)c2cc([N+](=O)[O-])ccc12
inactive: Potency [1] | Potency [2] | Potency [3] | Potency [4] | Potency [5] | Potency [6] | Potency [7] | Potency [8]

CC(C)N(C)C
inactive: Potency [1] | Potency [2] | Potency [3] | Potency [4] | Potency [5] | Potency [6] | Potency [7] | Potency [8]

Cc1ccc(NC(=O)N(C)C)cc1NC(=O)N(C)C
inactive: Potency [1] | Potency [2] | Potency [3] | Potency [4] | Potency [5] | Potency [6] | Potency [7]

C=CC(=O)NC(C)C
inactive: Potency [1] | Potency [2] | Potency [3] | Potency [4] | Potency [5] | Potency [6] | Potency [7] | Potency [8]

CCCCCCCCCCCCCCCC(=O)OCC
inactive: Potency [1] | Potency [2] | Potency [3] | Potency [4] | Potency [5] | Potency [6] | Potency [7] | Potency [8]

Nc1nc2ccc(OC(F)(F)F)cc2s1
inactive: Potency [1] | Potency [2] | Potency [9] | Potency [4] | Potency [5] | Potency [6] | Potency [7] | Potency [8]

O=C(O)CCS
inactive: Potency [1] | Potency [2] | Potency [3] | Potency [4] | Potency [5] | Potency [6] | Potency [7] | Potency [8]

CCCCCCCCCCCCCCN(C)C
inactive: viability change, negative = cytotoxic [1] -2.29% [at 19 µM] | activity change, negative = inhibition [2] 15.5% [at 19 µM] | activity change, negative = inhibition [3] 1.53% [at 19 µM] | activity change, negative = cytotoxicity [4] 3.73% [at 19 µM] | viability change, negative = cytotoxic [5] -0.743% [at 19 µM] | viability change, negative = cytotoxic [6] 4.21% [at 19 µM] | activity change [7] 1.14% [at 18.9 µM, hits give high values] | activity change, negative = inhibition [8] 19.6% [at 19 µM]

Nc1c(Cl)cc(Cl)cc1[N+](=O)[O-]
inactive: Potency [1] | Potency [2] | Potency [3] | Potency [4] | Potency [5] | Potency [6] | Potency [7]

Oc1ccc2c(c1)Cc1ccccc1-2
inactive: Potency [1] | Potency [2] | Potency [3] | Potency [4] | Potency [5] | Potency [6] | Potency [7]

CC1=C2[C@@H]([C@H](C)CC[C@H]2/C=C(\C)C(=O)O)[C@H](O)C1
inactive: Potency [1] | Potency [2] | Potency [3] | Potency [4] | Potency [5] | Potency [6] | Potency [7]

O=CNNC=O
inactive: Potency [1] | Potency [2] | Potency [3] | Potency [4] | Potency [5] | Potency [6] | Potency [7] | Potency [8]

CC(O)Cn1cnc2c1c(=O)n(C)c(=O)n2C (stereo not given)
inactive: Potency [1] | Potency [9] | Potency [3] | Potency [4] | Potency [5] | Potency [6] | Potency [7] | Potency [8]

CC(=O)OCCC(C)CC(C)(C)C (stereo not given)
inactive: Potency [1] | Potency [2] | Potency [3] | Potency [4] | Potency [6] | Potency [7] | Potency [8]

CC[C@H]1OC(=O)[C@H](C)[C@@H](O[C@H]2C[C@@](C)(OC)[C@@H](O)[C@H](C)O2)[C@H](C)[C@@H](O[C@@H]2O[C@H](C)C[C@H](N(C)C)[C@H]2O)[C@](C)(O)C[C@@H](C)C(=O)[C@H](C)[C@@H](O)[C@]1(C)O
inactive: Potency [1] | Potency [9] | Potency [3] | Potency [4] | Potency [6] | Potency [7] | Potency [8]

COc1ccc(/C=C/C(=O)c2ccc(OC)cc2OC)cc1
inactive: Potency [1] | Potency [9] | Potency [4] | Potency [6] | Potency [7]

CC/C=C\C/C=C\C/C=C\CCCCCCCC(=O)OCC
inactive: Potency [1] | Potency [3] | Potency [4] | Potency [5] | Potency [6] | Potency [7]
